# Screen size: about 310,000 compounds; about 14,000 (4.5%) showed an effect of 50% or more. Effects have a minus sign here. The entries come from a sample that favours strong results as a whole.
# Molecular target: human ether-à-go-go-related gene (hERG) potassium channel (human, UniProt Q12809)
# Test: primary screen, population patch clamp on CHO cells stably expressing hERG; higher = less effect of the substance
# 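Also: peak tail current of the secondary pulse compared with the same well before compound.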
# human ether-à-go-go-related gene (hERG) potassium channel, sequence (Q12809 whole entry, looked up): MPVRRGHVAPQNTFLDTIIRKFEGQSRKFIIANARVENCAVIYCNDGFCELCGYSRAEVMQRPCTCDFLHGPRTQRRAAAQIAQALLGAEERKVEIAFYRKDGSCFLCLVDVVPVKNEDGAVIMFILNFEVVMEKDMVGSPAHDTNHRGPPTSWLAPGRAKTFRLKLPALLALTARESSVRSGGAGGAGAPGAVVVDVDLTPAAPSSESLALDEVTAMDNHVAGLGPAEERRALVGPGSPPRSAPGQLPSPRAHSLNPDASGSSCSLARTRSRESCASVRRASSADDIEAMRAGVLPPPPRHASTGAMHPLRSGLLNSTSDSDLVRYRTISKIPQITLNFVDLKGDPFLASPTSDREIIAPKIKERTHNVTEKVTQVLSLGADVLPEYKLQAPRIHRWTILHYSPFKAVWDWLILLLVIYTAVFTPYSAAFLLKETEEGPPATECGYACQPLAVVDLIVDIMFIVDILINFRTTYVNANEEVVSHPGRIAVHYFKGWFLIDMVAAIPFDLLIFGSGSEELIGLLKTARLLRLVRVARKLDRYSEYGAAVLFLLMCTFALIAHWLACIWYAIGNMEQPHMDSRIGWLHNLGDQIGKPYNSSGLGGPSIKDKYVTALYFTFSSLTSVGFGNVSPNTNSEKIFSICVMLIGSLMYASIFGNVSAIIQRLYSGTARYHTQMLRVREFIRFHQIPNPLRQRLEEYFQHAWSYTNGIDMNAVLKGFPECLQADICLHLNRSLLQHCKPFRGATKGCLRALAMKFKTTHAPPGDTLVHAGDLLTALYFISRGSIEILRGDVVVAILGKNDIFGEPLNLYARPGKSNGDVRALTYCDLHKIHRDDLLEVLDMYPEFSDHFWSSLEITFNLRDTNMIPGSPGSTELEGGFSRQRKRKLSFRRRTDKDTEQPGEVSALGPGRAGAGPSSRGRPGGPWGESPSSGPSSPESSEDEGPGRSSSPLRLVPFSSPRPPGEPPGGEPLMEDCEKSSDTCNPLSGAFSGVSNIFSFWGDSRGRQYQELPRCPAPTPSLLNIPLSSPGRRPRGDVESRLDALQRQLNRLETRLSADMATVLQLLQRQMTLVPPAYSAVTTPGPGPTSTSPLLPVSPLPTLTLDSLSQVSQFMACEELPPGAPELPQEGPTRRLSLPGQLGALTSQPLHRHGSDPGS
row,SMILES,"hERG current change (%, negative = inhibition) at 10uM"
1,O=C(C1CCCN(Cc2nc(-c3ccc(Cl)cc3)no2)C1)N1CCOCC1 (stereo not drawn),1.39%
2,COc1cc(OC)c(NC(=O)CCc2nc(-c3ccc(C)cc3)no2)cc1Cl,6.21%
3,CCCCNC(=S)N(C)/N=C/c1ccc(OCc2ccc(C(=O)OC)cc2)c(OC)c1,11.8%
4,COc1ccc(NC(=O)COc2ccc(CNCCCN3CCOCC3)cc2OC)cc1.Cl,0.185%
5,Cc1ccc(-c2csc3ncnc(N4CCN(Cc5ccccc5)CC4)c23)cc1,18%
6,COc1cc(NS(=O)(=O)c2ccc(NC(=O)/C(=C\c3ccccc3OC)NC(=O)c3ccccc3)cc2)nc(OC)n1,26.5%
7,Cc1oc2c(c(C)cc3oc(=O)c(CC(=O)N[C@H](C(=O)O)C(C)C)c(C)c32)c1C,15.2%
8,CC(C)(C)NC(=O)Cn1nnc(-c2ccccc2Cl)n1,6.43%
9,COc1cccc(C2=CC(c3ccc(N(C)C)cc3)n3ncnc3N2)c1 (stereo not drawn),-1.72%
10,O=C(CCc1ccccn1)N1CCCC(N2CCN(c3cccc(C(F)(F)F)c3)CC2)C1 (stereo not drawn),-68.2%
11,O=C(/C=C/c1ccc(Cl)c(Cl)c1)N1CCOCC1,-1.3%
12,COC(=O)c1ccc(OCC(O)CN2CCC(C)CC2)cc1 (stereo not drawn),-15.3%
13,NC(=O)c1ccc(NC(=O)CN2CCOCC2)cc1,17.9%
14,COC(=O)c1[nH]c2ccc(Cl)cc2c1NC(=O)CCN1CCN(C2CCCCC2)CC1,-80%
15,O=C(COc1ccc(Br)cc1CO)Nc1ccccc1,-10.4%
16,COC(=O)c1ccccc1NC(=O)NCc1ccc2c(c1)OCO2,-11.4%
17,COc1ccc(Cl)cc1NC(=O)COC(=O)C1CCCCC1,7.15%
18,CC(C)Cc1ccc(CN2CCCC(NC(=O)CCN3CCOCC3)C2)cc1 (stereo not drawn),-37.4%
19,CCc1ccccc1NC(=O)CN1CCN(C(=O)CNC(=O)Cc2cccc3ccccc23)CC1,-59.6%
20,O=[N+]([O-])c1ccc(C(O)CNC(=S)Nc2ccccc2)cc1 (stereo not drawn),-11.6%
21,Cc1cccc(N2C(=O)C(O)=C(C(=O)c3cccs3)C2c2ccc(F)cc2)n1 (stereo not drawn),14.9%
22,COc1ccc(OCC(=O)Nc2ccccc2C(=O)NC2CC2)cc1,-13.4%
23,COC(=O)c1ccc2c(=O)n(Cc3ccc(C(=O)NCCCN4CCC(C)CC4)cc3)c(=S)[nH]c2c1,7.54%
24,Cc1ccc(OCCOCCNC(C)C)c(Br)c1.O=C(O)C(=O)O,-18.3%

# From publication PMC4336329 (PLoS ONE, 2015)
